Assay results as given in PubChem BioAssay (NCATS).
Inconclusive results are not listed. Active and inactive are the calls of the source. The call rests on the fitted dose curve; in most records, active means well fitted inhibition curve with a large enough effect; inconclusive means small, poorly fitted or top-dose-only effect; inactive means no such curve, though single readings can be large or run the other way.

test: BET inhibitor-based combinations targeting novel dependencies in MECOM-rearranged (r) AML: UCSD-AML1 cell line (AID 2202235); conditions: UCSD-AML1 AML cells viability, CellTiter-Glo, 48 h; series mostly up to 46 µM; viability (% of control): at the top concentration; further: nearly all actives have a fitted effect of over 40% in size;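 on viability (% of control): plate controls were DMSO vehicle wells for no effect and blank wells for full effect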
Method in brief: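 Cells were plated at 500 per well and exposed to each drug across an 11-point dose range for 48 hr at standard incubator conditions. Viability was read by CellTiter-Glo luminescence, and activity was expressed as AUC and per-cell-line Z-transformed AUC.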
Potency means the concentration at half of the fitted maximal effect.

| Compound | Potency | viability (% of control) |
| --- | --- | --- |
| CCc1cnn2c(NCc3ccc[n+]([O-])c3)cc(N3CCCC[C@H]3CCO)nc12 | 23.5 nM (active) |  |
| COC(=O)C1=C(C)NC(c2ncc(F)cc2F)=N[C@@H]1c1ccc(F)cc1Cl |  | 101% (inactive) |
| O=C(CCNC(=O)c1ccc(OC(F)(F)F)cc1)N[C@@H]1CCCc2ccccc21 |  | 64.7% (inactive) |
| COc1ccc2c(c1)[C@]1(C[C@H]1c1ccc3c(/C=C/c4ccc(CN5C[C@@H](C)O[C@@H](C)C5)cc4)n[nH]c3c1)C(=O)N2 | 18600 nM (active) |  |
| Cc1c(-c2ccc(-c3ccccc3F)cc2)nc2ccc(F)cc2c1C(=O)O | 742 nM (active) |  |
| NC(=O)c1cnc2[nH]ccc2c1NC1C2CC3C[C@H]1CC(O)(C3)C2 (stereo partly drawn) | 833 nM (active) |  |
| CCN(CC)C(=O)Cc1csc(NS(=O)(=O)c2cccc(Cl)c2C)n1 |  | 107% (inactive) |
| Cc1cc(Oc2ccc3nc(COc4ccc(CC5SC(=O)NC5=O)cc4)n(C)c3c2)cc(C)c1N (stereo not drawn) |  | 118% (inactive) |
| CC(C)c1onc(-c2c(Cl)cccc2Cl)c1COc1ccc(/C=C/c2cccc(C(=O)O)c2)c(Cl)c1 |  | 108% (inactive) |
| Cc1noc(-c2ccc(-c3ccc(C4(C(=O)O)CC4)cc3)cc2)c1NC(=O)O[C@H](C)c1ccccc1 |  | 89.2% (inactive) |
| CN(C)c1ccccc1CN1CCCN(Cc2ccccc2N(C)C)C1c1ccncc1 |  | 86.4% (inactive) |
| CCCCN(CCCC)CCC(O)c1cc2c(Cl)cc(Cl)cc2c2cc(C(F)(F)F)ccc12 (stereo not drawn) | 26300 nM (active) |  |
| CN(C)CCNC(=O)COc1c2cccc1Cc1cccc(c1OCC(=O)NCCN(C)C)Cc1cccc(c1OCC(=O)NCCN(C)C)Cc1cccc(c1OCC(=O)NCCN(C)C)C2 | 428 nM (active) |  |
